Hits are enriched below; roughly 7% of the tested compounds scored in any of these assays.
GRIN3A LBD mod: modulates the human NR3A ligand-binding domain; Tm shift relative to glycine control, % at 25 µM; AID 1259313; NR3A LBD differential scanning fluorimetry, Tm shift; 0% = protein alone, 100% = glycine-bound protein; 340,000 compounds, 2.5% hits;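 active = melting temperature shift of at least 10% of the positive control shift, at one fixed dose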
AHR act: human AHR activation; AHR-responsive luciferase reporter cells, luminescence; 320,000 compounds, 2.5% hits; P35869; AID 2796; activation, % at 5 µM; in the data active = activation above about 47%;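 note: 0% = vehicle wells and 100% = reference agonist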
rCAG binder: r(CAG) repeat RNA binding. TO-PRO-1 dye displacement fluorescence. inhibition, % at 3 µM. 370,000 compounds, 1.3% hits;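 active = inhibition above the plate cutoff, the mean of all test compounds on that plate plus 3 SD, cut at about 35% in these data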;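 note: 0% = DMSO alone and 100% = 100 µM mitoxantrone as full dye displacement; higher means more dye released from RNA so lower well fluorescence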
KLK7 zymogen act: activates the human kallikrein-7 zymogen; P49862; AID 652039; purified proKLK7, EDANS-DABCYL substrate fluorescence; 100% is mature enzyme control, 0% vehicle; activation, % at 7 µM; 370,000 compounds, 0.9% hits;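 active = activation above the mean of all tested compounds plus 3 SD, computed per campaign excluding outliers beyond control limits, cut at about 13% in these data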
Target sequence (P49862 whole entry, looked up): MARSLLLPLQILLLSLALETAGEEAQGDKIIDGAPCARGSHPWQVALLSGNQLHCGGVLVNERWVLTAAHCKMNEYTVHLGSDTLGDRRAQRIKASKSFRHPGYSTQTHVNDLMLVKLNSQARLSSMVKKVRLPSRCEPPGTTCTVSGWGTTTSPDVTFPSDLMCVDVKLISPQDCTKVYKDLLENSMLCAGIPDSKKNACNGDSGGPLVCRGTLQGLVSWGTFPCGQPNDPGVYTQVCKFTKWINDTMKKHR
ADAM17 inh: ADAM17 inhibition, QFRET primary screen | P78536 | recombinant ADAM17, EDANS/DABCYL FRET peptide cleavage | inhibition, % at 6.95 µM | 370,000 compounds, 0.83% hits;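 active = inhibition above the mean of compounds lying between control limits plus 3 SD, set per campaign, cut at about 8.5% in these data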;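 note: 0% = DMSO-only wells as the low control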
ADAM10 inh: ADAM10 inhibition, QFRET primary screen; O14672; recombinant ADAM10, EDANS/DABCYL FRET peptide cleavage, 3 h; inhibition, % at 7 µM; 370,000 compounds, 0.62% hits; AID 720582;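 active = inhibition above a per-campaign cutoff equal to the mean of compounds falling between control-based bounds plus 3 SD, cut at about 20% in these data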;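 note: 0% = DMSO wells while the 100% control is not disclosed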
rCAG bind conf: r(CAG) RNA repeat binding, confirmation. shares compounds with rCAG binder. TO-PRO-1 dye displacement fluorescence. inhibition, % at 3 µM. 4,300 compounds, 70% hits;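 active = inhibition above a per-plate cutoff, the mean inhibition of sample wells plus 3 SD, cut at about 35% in these data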;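 note: loss of TO-PRO-1 fluorescence as compound displaces dye from 1x1 AA loop RNA; 0% = DMSO only wells and 100% = 100 µM mitoxantrone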
DNA CAG counter: disrupts DNA CAG TO-PRO-1 complex, flagging rCAG hits; shares compounds with rCAG binder; d(CAG) DNA oligo TO-PRO-1 dye displacement, fluorescence; inhibition, % at 3 µM; 4,300 compounds, 94% hits; AID 652068;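 active = inhibition above its plate's cutoff, the mean test-well inhibition plus 3 SD, cut at about 4.8% in these data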;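 note: 0% = DNA dye mix with DMSO and 100% = 100 µM mitoxantrone; hits displace the dye from DNA and so lower well fluorescence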
* = called active by the depositor; i = inactive; · = not tested or not shown.

SMILES | GRIN3A LBD mod | AHR act | rCAG binder | KLK7 zymogen act | ADAM17 inh | ADAM10 inh | rCAG bind conf | DNA CAG counter
COc1cccc(NC(=O)c2oc3ccccc3c2NC(=O)c2ccc3c(c2)OCO3)c1 | -4.1 | -6.4 | 7.0 | -0.2 | -5.6 | -3.4 | · | ·
OC(c1ccc(Cl)cc1)c1ncc(-c2ccccc2F)[nH]1 (stereo not given) | · | · | 0.2 | -0.3 | 0.0 | -10.5 | · | ·
CCOc1cc(/C=C2\N=C(SCC)SC2=O)cc([N+](=O)[O-])c1OC(C)=O | 6.3 | 8.7 | 28.4 | -0.1 | -3.7 | 5.0 | · | ·
CCOC(=O)Nc1cc(=O)c([N+](=O)[O-])c(N)[nH]1 | · | · | 0.8 | -1.1 | 7.4 | 4.1 | · | ·
O=C(N/N=C/c1c(O)n(Cc2ccccc2)c(=O)c2ccccc12)c1cccnc1 | -2.9 | 11.1 | 69.3* | -1.7 | -51.4 | -160.4 | 63.7* | 24.8*
OC(c1cccc(F)c1)c1ncc(-c2ccc(C(F)(F)F)cc2)[nH]1 (stereo not given) | · | · | 0.7 | 0.2 | 2.6 | 3.6 | · | ·
CC(C)=CCC[C@@]1(C(=O)O)[C@@H]2C/C=C(\C)CC/C=C(\C)CC[C@H]1[C@]1(CC2)CO1 | · | · | 14.0 | 0.7 | 1.5 | 1.6 | · | ·
CCN(CC)S(=O)(=O)c1ccc(O)c(NC(=O)c2ccc(N3CCOCC3)c([N+](=O)[O-])c2)c1 | -8.7 | 4.0 | 52.9* | -0.4 | -1.8 | 2.3 | 43.5* | 12.7*
CC(C)Cn1c(N)c(C(=O)NCC2CCCO2)c2nc3ccccc3nc21 (stereo not given) | -8.9 | 33.1 | 2.4 | -27.6 | i | i | · | ·
O=C(c1ccccc1NS(=O)(=O)c1ccc(Cl)cc1)N1CCc2ccccc21 | -2.9 | -1.4 | 47.1* | 0.0 | 0.4 | 1.9 | 60.9* | 15.2*
O=C(O)CCCn1c(O)c(C=C2N=c3ccccc3=N2)sc1=S | 0.8 | 11.3 | 45.0* | 0.6 | -11.8 | -26.3 | 28.9 | 6.7*
COCCCNC(=O)CC1C[C@H](C(=O)N(C(C)C)C(C)C)[C@@]2(C)c3[nH]c4ccccc4c3CCN2C1=O (stereo not given in full) | 1.2 | 0.9 | -3.0 | 1.2 | 4.8 | 4.2 | · | ·
O=C(Nc1ccccc1C(=O)Nc1nnc(C(F)(F)F)s1)c1ccccc1Cl | 18.2* | -2.2 | 65.1* | -0.5 | 0.8 | 1.7 | 70.8* | 29.6*
Cc1ccc(-n2c(SCC(=O)Nc3ccc(S(=O)(=O)Nc4nccs4)cc3)nnc2-c2cccs2)cc1 | · | · | 71.2* | -0.2 | 1.4 | 5.3 | 67.2* | 24.6*
Nc1c(C(=O)NCC2CCCO2)sc2nc3c(c(-c4ccco4)c12)CC/C3=C\c1ccco1 (stereo not given) | -1.5 | · | 59.9* | -1.1 | 0.4 | -0.9 | 82.6* | 52.6*
N#Cc1c(-c2ccccc2)nc(SCC(=O)Nc2ccccc2F)[nH]c1=O | -8.4 | 0.4 | 44.0* | 0.2 | -1.7 | -5.8 | 31.6 | 8.2*
CN1[C@@H](Cc2ccccc2)COc2cc(N3CCCC3)ccc2S1(=O)=O | · | · | 3.4 | -0.2 | 1.8 | 5.4 | · | ·
COc1ccc(Cn2c(O)c(C=Nc3ccccc3C(=O)O)c3ccccc3c2=O)cc1 | -5.4 | -2.5 | 22.7 | -1.1 | -15.4 | -44.1 | · | ·
Cc1ccc(C2c3[nH]c4ccccc4c3C[C@H]3C(=O)N(c4ccccc4C(=O)N4CCC[C@@H]4C(=O)O)C(=O)N23)cc1 (stereo not given in full) | -1.1 | 11.4 | 39.2* | 1.2 | -7.3 | -16.4 | 56.8* | 19.4*
CCOC(=O)N1C(=O)C[C@](Sc2ccc(OC)cc2)(C(=O)N2CCOCC2)[C@H]1c1ccc(OC)cc1 | · | · | 0.3 | 0.7 | -1.6 | -5.6 | · | ·
Cc1ccccc1C(=O)N(C)[C@H]1C[C@H]2c3[nH]c4c(-c5ccccc5)cccc4c3CCN2C(=O)[C@H]1[C@H](C)O | · | · | 7.3 | 1.6 | -2.8 | -27.7 | · | ·
C=CCN1[C@H](CC(C)C)COc2cc(N3CCCC3)ccc2S1(=O)=O | · | · | 2.9 | 0.4 | -7.3 | -5.4 | · | ·
CCOC(=O)c1ccc(S(=O)(=O)Nc2cc(S(=O)(=O)Nc3ccc(OC)cc3)ccc2O)cc1 | -4.8 | -1.0 | 61.9* | 0.1 | 6.0 | 6.3 | 51.8* | 21.7*
COc1cc(C=Nn2c(-c3ccccc3F)n[nH]c2=S)ccc1OCc1ccccc1 | · | · | 53.0* | 0.3 | 3.7 | 4.4 | 48.1* | 11.9*
COc1ccc(C(=O)c2sc3nc(-c4ccc(OC)cc4)ccc3c2N)cc1 | -1.9 | 8.7 | 16.5 | -0.3 | -17.7 | -54.4 | · | ·
SMILES | GRIN3A LBD mod | AHR act | rCAG binder | KLK7 zymogen act | ADAM17 inh | ADAM10 inh | rCAG bind conf | DNA CAG counter
O=C(Nc1ccccc1C(=O)O)c1ccc(Br)c(S(=O)(=O)NCc2ccccc2)c1 | 2.7 | 1.7 | 73.4* | 0.6 | 3.2 | 2.3 | 60.9* | 21.5*
C/C=C\C(=O)Nc1cccc(C2=NOC3(C2)C[C@H](C(N)=O)N(C(=O)Cc2ccc([N+](=O)[O-])cc2)C3)c1 (stereo not given in full) | 0.9 | 2.5 | 4.1 | 0.1 | 0.9 | 2.9 | · | ·
Nc1[nH]c(C(=O)c2ccccc2)c(-c2ccccn2)c1C(=O)c1c[nH]c2ccc(Br)cc12 | · | · | · | · | -4.1 | -10.4 | · | ·
COc1ccc(C=Nn2c(-c3ccc(F)cc3)n[nH]c2=S)cc1OCc1ccccc1 | · | · | 34.6* | 0.2 | -1.1 | -0.4 | 39.4* | 11.9*
Cc1ccc(-c2cc(C(=O)Nc3cc(C)ccc3C)[nH]n2)c(O)c1 | -10.0 | -4.0 | 5.7 | -0.8 | -4.9 | -15.6 | · | ·
COC(=O)c1sc(-c2ccc(C(C)(C)C)cc2)cc1NC(=O)CSCC(=O)O | -437.0 | -7.0 | 62.3* | -3.9 | -27.8 | -57.6 | 68.1* | 25.4*
S=c1[nH]nc(-c2cccs2)n1/N=C/c1c(Cl)cccc1Cl | -4.3 | 19.0 | 49.9* | 0.6 | -7.8 | -16.1 | 43.8* | 10.3*
CC(=O)c1sc(N/N=C\c2c(O)ccc3ccccc23)nc1C | -5.0 | 65.2* | 52.5* | -0.9 | -0.6 | 3.7 | 60.2* | 28.8*
COc1ccc(N/C(=C\C(=O)c2ccccc2)c2ccccc2)cc1OC | · | · | 3.4 | 0.4 | -1.0 | -4.6 | · | ·
Cc1cccc(NC(=O)CN2C(=O)N/C(=C\c3ccccc3OCc3ccc(C(=O)O)cc3)C2=O)c1 | -8.6 | -0.5 | 60.8* | 0.8 | -3.5 | -11.1 | 67.1* | 31.2*
CCOc1cc(/C=C(/C#N)c2nc3ccccc3[nH]2)ccc1OCc1ccc(C(=O)O)o1 | -3.9 | 16.1 | 48.6* | -0.6 | -45.2 | -110.4 | 38.8* | 8.6*
FC(F)(F)c1cc(CNC2CCC23CCC(c2ccccc2)CC3)ccc1Cl (stereo not given) | · | · | · | · | -5.5 | -6.9 | · | ·
